Assay results from PubChem BioAssay AID624330 (Southern Research Specialized Biocontainment Screening …, 2012).
Out of some 340,000 compounds screened, about 2,100 (0.62%) were called active.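 Rule for the calls: active = first-screen hits whose inhibition reached a set limit at any dose in the follow-up dose series; inconclusive = inhibition above the set first-screen limit but never retested; inactive = the rest.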 Not all results are given here. Entries with a potency or affinity are not part of this list.

These compounds were tested against Rac GTPase-activating protein 1 (Homo sapiens) (UniProt Q9H0H5) (assay: blockers of MgcRacGAP-driven Rac1 GTP hydrolysis – biochemical, ADP Hunter fluorescence, primary and confirmatory, confirmation (AID 624330;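 note: fluorescence reports GDP produced by GAP-driven GTP hydrolysis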)). Conditions: MgcRacGAP-stimulated Rac1 GTP hydrolysis, at 30 µM, stronger effect = higher value, GST-tagged Rac1 F28L mutant substrate.
Chain of Rac GTPase-activating protein 1 (Homo sapiens) (Q9H0H5 whole entry, looked up): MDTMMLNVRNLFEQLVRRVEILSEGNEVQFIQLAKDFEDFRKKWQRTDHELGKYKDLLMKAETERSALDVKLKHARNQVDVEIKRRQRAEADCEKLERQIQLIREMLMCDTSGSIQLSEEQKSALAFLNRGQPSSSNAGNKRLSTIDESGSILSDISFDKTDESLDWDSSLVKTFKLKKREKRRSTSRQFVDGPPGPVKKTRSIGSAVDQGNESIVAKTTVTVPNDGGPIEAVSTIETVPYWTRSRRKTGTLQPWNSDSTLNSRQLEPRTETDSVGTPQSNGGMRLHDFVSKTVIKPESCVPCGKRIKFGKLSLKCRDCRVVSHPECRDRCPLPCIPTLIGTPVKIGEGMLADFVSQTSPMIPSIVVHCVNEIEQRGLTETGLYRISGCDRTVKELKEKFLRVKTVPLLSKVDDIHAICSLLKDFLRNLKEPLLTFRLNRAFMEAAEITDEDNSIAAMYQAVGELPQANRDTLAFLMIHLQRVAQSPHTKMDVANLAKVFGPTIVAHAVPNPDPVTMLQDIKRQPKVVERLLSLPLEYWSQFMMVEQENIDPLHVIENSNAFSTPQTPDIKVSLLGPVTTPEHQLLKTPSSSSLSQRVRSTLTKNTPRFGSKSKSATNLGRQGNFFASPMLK

inhibition, inactive:
Cc1nn(C)c(C)c1NC(=O)CN1CCC(O)(c2ccc3c(c2)OCO3)CC1 2.97%
COc1ccccc1NC(=O)c1ccc2c(c1)CCN2S(C)(=O)=O 6.1%
CC(C)NC(=S)N/N=C1\CCCc2ccccc21 3.57%
Nc1nc(NC(=O)c2ccc(F)cc2)ns1 7.21%
Cc1nc2ccc(N)cc2c(=O)n1Cc1ccc(Cl)cc1 4.23%
Nc1nc(N)c2cc(CNc3ccc(Cl)c(Cl)c3)ccc2n1 14.7%
Cc1c(C(C)C[C@H](C)O)oc(=O)c2c1Oc1c(C)c(C(C)C[C@H](C)O)oc(=O)c1C2 (some centres undefined) 7.75%
CCN(CC)c1ccc(/C=N/N2CCN(c3ccccn3)CC2)cc1 13.5%
CN1CCN(/N=C/c2ccc(N(c3ccccc3)c3ccccc3)cc2)CC1 15.3%
CN1CCN(/N=C/c2ccc(N(C)c3ccccc3)cc2)CC1 27.2%
C(=N\N1CCN(Cc2ccccc2)CC1)/c1ccccc1 8.38%
CCOc1ccc(/C=N/N2CCN(Cc3ccccc3)CC2)cc1 -1.17%
CCN(CC)c1ccc(C=NN2CCCCCC2)cc1 -1.67%
CCOc1ccccc1/C=N/N1CCN(Cc2ccccc2)CC1 -6.47%
CCN(CC)c1ccc(/C=N\N2CCN(Cc3ccc(C)cc3)CC2)cc1 20.7%
COc1cccc(-c2nn(C)c3sc(C(=O)NCc4ccc(C)cc4)cc23)c1 5.17%
CCOC(=O)c1[nH]c(C)c(C(=O)OCC(=O)NCc2ccc(OC)c(OC)c2)c1C 1.24%
Cn1ncc2c(NCc3ccccc3)nc(NCCCO)nc21 8.06%
CC(C)CC(NC(=O)OC(C)(C)C)c1cn([C@@H](Cc2cc3ccccc3[nH]2)C(=O)N2CCN(C(=O)OC(C)(C)C)CC2)nn1 (some centres undefined) 9.06%
COC(=O)c1c(C)[nH]c(C(=O)OC(C)C(=O)N2CCOCC2)c1C (centres undefined) 13.4%
O=C(COC(=O)CC12CC3CC(CC(C3)C1)C2)Nc1ncc(Cl)cc1Cl 3.82%
COc1ccc(C(=O)OCC(=O)N2CCN(C(=O)c3ccco3)CC2)cc1OC 0.19%
COc1ccc2c(c1)C(c1ccc(C)o1)=NNC(c1ccccc1)=N2 2.46%
CCC1=NN(C(=O)Cc2ccccc2)C(O)(c2ccncc2)C1 (centres undefined) 5.64%
CCN(CC)c1ccc(/C=N/N2CCN(Cc3ccccc3)CC2)c(O)c1 25.7%
CCN(Cc1ccccc1)c1ccc(/C=N/NC(=O)c2cccc(S(=O)(=O)N3CCOCC3)c2)cc1 9.77%
CCN(CC)c1ccc(/C=N/N2CCN(c3ccccc3OC)CC2)cc1 13%
CCN(CC)c1ccc(/C=N/N2CCN(Cc3ccc(C)cc3)CC2)c(O)c1 15.3%
Cc1c(N(CC(=O)O)S(=O)(=O)c2ccccc2)c(=O)n(-c2ccccc2)n1C 11.2%
O=C(c1ccc(NS(=O)(=O)c2cccc3cccnc23)cc1)N1CCCCC1 -16.1%
CCOc1ccc(NC(=O)CN(C)C(=O)c2ccc(C)c(S(=O)(=O)N3CCCCC3)c2)cc1OCC 6.08%
O=[N+]([O-])c1ccc2[nH]c(O)c(N=NC(=S)NCC3CCCO3)c2c1 (centres undefined) 9.66%
COc1cccc(NC(=O)C(=O)NCC2CCCN2S(=O)(=O)c2ccccc2)c1 (centres undefined) 3.83%
CCc1ccccc1-n1nnnc1-c1cnccc1C(F)(F)F 4.03%
O=S(=O)(Cc1c(F)cccc1Cl)c1ncn[nH]1 5.34%
CN(C)c1ccc(CNn2cnnc2SCC(=O)NC(C)(C)C)cc1 14.5%
Cc1[nH]n(-c2cccc(Cl)c2)c(=O)c1-c1ccccc1 30.6%
Cc1[nH]n(-c2ccccc2)c(=O)c1-c1ccc(Cl)cc1 8.45%
COc1ccc([N+](=O)[O-])cc1N(CC(=O)N1CCN(Cc2ccccc2)CC1)S(C)(=O)=O 6.86%
COc1ccc(OC)c(NC(=O)COC(=O)CCCN2C(=O)c3ccccc3C2=O)c1 3.2%
C[C@@H]1COC(=O)CCC/C=C\C[C@@H](CC(=O)N(CCO)Cc2ccccc2)C(=O)N1 4.52%
COc1ccc(-c2cc3ccccc3n2CC(O)CN2CCC(C)CC2)cc1 (centres undefined) 9.85%
COc1ccc(-c2cc3ccccc3n2CC(O)CN2CCOCC2)cc1 (centres undefined) 4.64%
COc1ccc(C(=O)N/C(=C\c2ccc(-c3cccc([N+](=O)[O-])c3)o2)C(=O)NCCCN2CCOCC2)cc1 -23.2%
Cc1cccc(C)c1NC(=O)Cn1nnc(-c2ccc(N3CCOCC3)cc2)n1 3.65%
Cc1nc(N2CCN(c3ccccc3F)CC2)[nH]c(=O)c1C 6.5%
Cc1c(C(=O)N(Cc2ccncc2)CC2CCCO2)oc2c(F)cccc12 (centres undefined) 5.69%
COc1cc(C=O)ccc1OC(=O)c1ccncc1 14.9%
COc1cc(/C=N/n2cnnc2)ccc1OC(=O)c1ccco1 16.6%
COc1cc(C=O)ccc1OC(=O)c1cccnc1 7.23%
COc1cc(/C=N/NC(=O)c2ccncc2)ccc1OC(=O)c1cc(OC)c(OC)c(OC)c1 16.1%
COc1cc(CC(=O)OCc2cccc([N+](=O)[O-])c2)cc(OC)c1OC 2.78%
CCCCCC(=O)Nc1ccc(N2CCN(C(=O)CCC)CC2)cc1 -1.29%
CCOC(=O)C1(Cc2cccc(OC)c2)CCN(CC(O)CO)CC1 (centres undefined) -0.09%
CCOc1ccc(-c2nc3c(s2)CCc2onc(-c4ccc(OC)cc4)c2-3)cc1 1.06%
O=S(=O)(c1ccccc1Cl)N1CCCC1c1nc(-c2cccc(Cl)c2)no1 (centres undefined) 2.74%
C[C@@H](C(=O)OCC(=O)NCCc1ccc(S(N)(=O)=O)cc1)N1C(=O)C2CCCCC2C1=O (some centres undefined) -3.1%
CCCn1c(=S)[nH]c2cc(Cl)ccc21 9.71%
COc1ccc2c(c1)-c1c(sn(-c3ccccc3)c1=S)C(C)(C)N2 18.2%
COc1ccc(-n2sc3c(c2=S)-c2cc(OC)ccc2NC3(C)C)cc1 -3.29%
Cc1ccc(CNc2nc3ccccc3n2C)cc1 13.6%
CC(C)NC(=O)Nc1ccc2c(c1)C(=O)N([C@H](C)CO)C[C@H](C)[C@@H](CN(C)C(=O)Nc1ccc(C(F)(F)F)cc1)O2 12.5%
CCCN(CCC)CCOc1cc(C)ccc1C(C)C 18.2%
Cc1ccc(C(C)C)c(OCC#CCN2CCOCC2)c1 30.8%
O=C(c1cc2ccccc2oc1=O)N(Cc1ccccc1F)C1CCS(=O)(=O)C1 (centres undefined) 6.33%
OCCCNCc1ccc(Cl)cc1Cl -1.18%
COc1cc(NC(=O)n2ncc3cc(Cl)ccc32)cc(OC)c1 5.31%
COc1ccc(C)cc1NC(=O)n1ncc2cc(Cl)ccc21 8.15%
COc1ccc(S(=O)(=O)Nc2cccc(SC)c2)cc1C(=O)N1CCOCC1 9.83%
Cc1ccccc1C(=O)NC(=S)Nc1ccccc1N1CCCC1 13.5%
CC(=O)Nc1ccc(Nc2ccc([N+](=O)[O-])cn2)cc1 16.8%
O=[N+]([O-])c1ccc(Nc2ccc(F)cc2)nc1 6.73%
O=[N+]([O-])C1=C(Nc2cccc3ccccc23)CS(=O)(=O)C1 9.69%
Cc1ccc(NC2=C([N+](=O)[O-])CS(=O)(=O)C2)cc1 7.24%
O=C(CSc1ncccn1)Nc1ccc(Cl)c(S(=O)(=O)N2CCOCC2)c1 7.79%
CCOC(=O)N1CCN(CC(O)COc2c(OC)cccc2OC)CC1 (centres undefined) 9.23%
Cc1cc(C(=O)CCC(=O)Nc2ccc(C(N)=O)cc2)c(C)s1 15%
O=C(NC1CCCCC1)c1csnn1 -0.31%
Cc1ccccc1CN1CCN(Cc2ccccc2C(F)(F)F)CC1 25.3%
O=S1(=O)CCN(Cc2ccccc2C(F)(F)F)CC1 1.13%
C=CCOc1ccccc1CN1CCSCC1 14.2%
C=CCOc1ccccc1CN1CCCCCC1 13%
CCOC(=O)N1CCN(Cc2ccccc2F)CC1 17.8%
CS(=O)(=O)N1CCN(Cc2ccccc2C(F)(F)F)CC1 8.59%
Cc1ccc(S(=O)(=O)N2CCN(Cc3ccccc3C(F)(F)F)CC2)cc1 13%
Fc1ccccc1CN1CCCCCCC1 10.2%
O=C1CCCC2=C1C(c1cccc(O)c1)C1=C(N2)c2ccccc2C1=O (centres undefined) -0.19%
Cc1ccc(NC(=O)C2Cc3ccccc3C(=O)O2)cc1 (centres undefined) -7.83%
O=C(CN(C(=O)CCC(=O)Nc1ccccn1)C1CCCC1)NCc1ccccc1 4.99%
CCOc1ccccc1NC(=O)c1ccc2nc[nH]c2c1 4.69%
CCN(C(=O)COC(=O)c1ccc(=O)n(Cc2ccccc2)n1)C1CCCCC1 0.9%
O=S(=O)(NCC1CCCO1)c1ccc(Br)cc1 (centres undefined) 12.2%
CCOc1ccc(CCN2C(=S)N([C@@H](CC(C)C)CN3CCCC3CN3C(=S)NC[C@@H]3Cc3ccc(O)cc3)C[C@@H]2CC(C)C)cc1 (some centres undefined) 13.7%
Cc1csc(NC(=O)C2CCCN2C(=O)Oc2ccccc2)n1 (centres undefined) 7.03%
